Screens from PubChem BioAssay.
Autofluor counter: flagged as autofluorescent in microsphere protease counterscreen | compound autofluorescence counterscreen, microsphere flow cytometry; hits give high values | fluorescence intensity (test concentration not listed) | 3.1% of 360,000 active | AID 624483; in the data active = fluorescence intensity above about 16000; inconclusive = no clear call, values can overlap the other calls
FBA Mtb inh: Mtb fructose-bisphosphate aldolase inhibition; 2.3% of 360,000 active; inhibition, % at 1 µM; purified M. tuberculosis FBA, fluorescence read-out; AID 588726
Target sequence (P9WQA3 whole entry, looked up): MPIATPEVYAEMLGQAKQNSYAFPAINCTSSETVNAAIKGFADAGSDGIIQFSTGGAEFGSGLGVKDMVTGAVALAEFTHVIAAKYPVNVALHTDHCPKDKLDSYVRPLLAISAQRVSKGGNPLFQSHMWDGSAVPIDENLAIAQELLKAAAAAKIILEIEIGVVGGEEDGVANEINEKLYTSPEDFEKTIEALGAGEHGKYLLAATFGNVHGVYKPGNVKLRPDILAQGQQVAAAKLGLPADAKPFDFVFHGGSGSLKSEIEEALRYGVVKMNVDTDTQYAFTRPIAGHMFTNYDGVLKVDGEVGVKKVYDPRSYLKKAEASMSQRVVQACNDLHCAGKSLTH
Anthrax LF prot: anthrax lethal factor protease inhibition | P15917 | multiplex microsphere protease cleavage assay, LF | inhibition, % at 10 µM | 0.12% of 360,000 active; in the data active = inhibition above about 30%; inconclusive = no clear call, values can overlap the other calls
BoNT-F LC inh: blocks Botulinum neurotoxin F light chain protease; 0.22% of 360,000 active; AID 588497; inhibition, % at 10 µM; Multiplex microsphere protease cleavage assay, flow cytometry; in the data active = inhibition above about 35%, passing the limit was not always enough; inconclusive = no clear call, values can overlap the other calls
GDH-TPI counter-1: inhibits GDH-TPI coupling enzymes, artifact for Mtb FBA screen | GDH-TPI coupled enzyme counterscreen, NADH absorbance | inhibition, % at 4.8 µM | 1.2% of 360,000 active | AID 588335; in the data active = inhibition above about 30%
BoNT A protease: BoNT A light chain protease inhibition; multiplex microsphere protease substrate cleavage, flow cytometry; inhibition, % at 10 µM; 0.17% of 360,000 active; AID 588499; in the data active = inhibition above about 30%; inconclusive = no clear call, values can overlap the other calls
Mtb FBA inh conf: Mtb FBA inhibition, confirmed | shares compounds with FBA Mtb inh | purified M. tuberculosis FBA, fluorescence read-out | inhibition, % at 1 µM | 78% of 5,600 active | AID 651616
GDH-TPI counter-2: inhibits GDH-TPI coupling enzymes, flagging Mtb FBA hits; shares compounds with FBA Mtb inh; GDH-TPI coupled enzyme counterscreen, fluorescence; 81% of 5,600 active; AID 652141; inhibition, % at 1 µM; in the data active = inhibition above about 10%
A number is an active result; n = inactive; u = inconclusive; x = no result shown; + = active, no number. Compounds with a hit are over-represented: about 6.7% of the library has one in this group of screens. Cut-off read from the data, not from the text of the source, unless noted: active = inhibition above about 27%; inactive = the rest.

SMILES	Autofluor counter	FBA Mtb inh	Anthrax LF prot	BoNT-F LC inh	GDH-TPI counter-1	BoNT A protease	Mtb FBA inh conf	GDH-TPI counter-2
Cc1ccsc1/C=N/NC(=O)CNC(=O)c1ccco1	n	n	n	n	n	n	x	x
CN(C)/C=N/C(=S)Nc1ccccc1	n	n	n	n	n	n	x	x
Cc1cc(NC(=O)CSc2nnc(-c3ccco3)n2C)no1	n	n	n	n	n	n	x	x
COc1cc(COCC(O)CN2CCN(Cc3ccccc3)CC2)cc(OC)c1OC (stereo unspecified)	n	n	n	n	n	n	x	x
CCOC(=O)N1CCC(NC(=O)c2cnn3c2NC(c2ccco2)CC3C(F)(F)F)CC1 (stereo unspecified)	n	n	n	n	n	n	x	x
NC(=O)c1nc(-c2ccccc2)c(-c2ccccc2)[nH]c1=O	n	67.0	n	n	n	n	37.0	22.5
C=CCSc1nnc(-c2sc(-c3ccccc3)nc2C)n1C	n	64	n	n	n	n	n	n
CCCOc1ccc(-c2cn3ccccc3n2)cc1	n	30	n	n	n	n	55	38
CCN1c2ccccc2-c2nc3ccccc3n2C1c1ccccn1 (stereo unspecified)	n	50.8	n	n	n	n	+	+
Cc1ccc(S(=O)(=O)N(C)C)cc1NC(=S)Nc1cccc2ccccc12	n	34	n	n	n	n	+	194
Cn1cccc1/C=N/NC(=O)Cc1ccccc1	n	n	n	u	n	u	x	x
CCc1ccc(C(CNC(=O)c2ccc3c(=O)n(-c4ccccc4F)c(=S)[nH]c3c2)N(C)C)cc1 (stereo unspecified)	n	n	n	n	n	n	x	x
O=C(NCc1ccco1)c1cc2cc3ccc(Cl)cc3nc2o1	n	n	n	n	n	n	x	x
Cc1ccc2c(c1)C(c1ccccc1)C(=O)O2 (stereo unspecified)	n	n	n	u	n	n	x	x
Cc1cccn2c(=O)c3cc(C(=O)NCCc4ccccc4)sc3nc12	n	35	n	n	n	n	n	n
O=c1oc(Nc2cccc(F)c2)nc2ccccc12	n	36	n	n	n	n	96	79
CC(NC(=O)/C(C#N)=C/c1ccc(N2CCOCC2)cc1)c1ccccc1 (stereo unspecified)	n	n	n	n	n	n	x	x
COC(=O)C1=CN(Cc2ccc(OC)c(OC)c2)C=C(C(=O)OC)C1c1ccc(F)cc1	n	96.8	n	n	n	n	+	142.1
O=C(Nc1c2ccccc2nc2ccccc12)C(Cl)(Cl)Cl	n	90	n	n	n	n	n	n
Cc1cn2nc(N)c3ccccc3c2n1	n	41.7	n	n	n	n	+	+
O=C(O)c1ccc2c(=O)n3c(nc2c1)/C(=C/c1ccc(C(F)(F)F)cc1)CC3	n	28	n	n	n	n	46	34
COc1ccc(-c2oc3ccc(N4CCOCC4)cc3c2C#Cc2ccc(N)cc2)cc1	n	44	n	n	n	n	49	48
CC[C@@]1(O)C(=O)OCc2c1cc1n(c2=O)Cc2cc3c(NC(=O)CN)cccc3nc2-1	n	66.0	n	n	n	n	47.5	36.3
CCOC(=O)CSc1cc(C)nc2ccc(OC)cc12	n	n	n	n	n	n	x	x
CCn1c(C)c(CCC(=O)O)c(=O)n2nc(-c3ccccc3OC)cc12	n	53.7	n	n	n	n	39.5	40.6
SMILES	Autofluor counter	FBA Mtb inh	Anthrax LF prot	BoNT-F LC inh	GDH-TPI counter-1	BoNT A protease	Mtb FBA inh conf	GDH-TPI counter-2
O=C(Sc1ccc(Cl)cc1)c1cccc(Cn2cc(C(F)(F)F)ccc2=O)c1	n	n	n	n	n	n	x	x
CC(C)Cc1nc2oc3c(NCC(C)O)ncnc3c2c2c1CCCC2 (stereo unspecified)	n	60	n	u	n	n	+	+
CCc1cccc(NC(=O)c2ccc(Cn3c(=O)[nH]c4ccsc4c3=O)cc2)c1	n	n	n	n	n	n	x	x
CC(C)C[C@@H](CNCC(=O)[C@H](Cc1c[nH]c2ccccc12)NC(=O)c1[nH]cnc1C(=O)N[C@@H](C)CN)NC(=O)c1nc[nH]c1C(=O)N[C@@H](C)C(=O)O	n	n	n	n	n	n	x	x
Cc1ccc(C)c(N(C(=O)c2snc(C(N)=O)c2N)C(C(=O)NCC2CCCO2)c2ccc(C)o2)c1 (stereo unspecified)	n	37	n	n	n	n	54	48
Cc1ccc2[nH]c3c(NCc4ccco4)ncnc3c2c1	n	42	n	n	n	n	n	n
